CtBP-E1A blk = blocks the CtBP interaction with E1A; AlphaScreen GST-E1A/His-CtBP binding, 1536-well; stronger effect = lower value; hit rate 0.49% among 340,000; activity change, % (test concentration not listed); AID 651724; in the data active means activity change below about -65%; inconclusive means mostly about -30% to -63%; further: on the % scale 0 is the no-effect control and ±100 the full control effect
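Protein mix (5X: 125 nM each GST-E1A, His-CtBP) was incubated with pinned compound 2 h at 37 deg C in dark, in 50 mM Tris pH 8.0 buffer with 300 mM NaCl. Glutathione donor and nickel acceptor beads followed; AlphaScreen signal read after 1 h.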
HP1b chromo inh = HP1-beta chromodomain-methylated histone interaction inhibition; P83916; AlphaScreen HP1-beta / biotin-H3K9me3 peptide binding; Potency, µM (series often up to 114 µM), for the others: at the top dose activity change, negative = inhibition, usual class: inhibitors; hit rate 0.56% among 390,000; further: potency means the concentration at half of the fitted maximal effect; nearly all actives have a fitted effect of over 70% in size
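Compound inhibition of the preformed complex between 50 nM HP1-beta and 50 nM biotinylated H3K9me3 peptide was read by AlphaScreen. Buffer was PBS pH 7.4 with 0.01% Tween-20. Incubations ran 30 min at room temperature, with 10 ug/mL donor/acceptor beads.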
BAZ2B block = blocks human BAZ2B. Potency, µM (series often up to 114 µM), for inactives: top-dose activity change, negative = inhibition, hits mostly inhibitors. hit rate 4.4% among 360,000. AlphaScreen BAZ2B-H3K14Ac peptide displacement. Q9UIF8; further: potency means the concentration at half of the fitted maximal effect; on the % scale 0 is the no-effect control and ±100 the full control effect; nearly all actives have a fitted effect of over 60% in size
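Multi-concentration screen (max 110 uM) measuring displacement of acetylated histone H3 peptide from BAZ2B by AlphaScreen, using 50 nM protein, 50 nM peptide and 10 ug/mL streptavidin donor plus Ni-chelate acceptor beads.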
G9a inh = G9a (human) methyltransferase inhibition. Q96KQ7. G9a H3K9 monomethylation, AlphaScreen, 2 h. Potency, µM (top dose mostly 102 µM), without a hit: at the highest dose activity, negative = inhibition, hits mostly inhibitors. hit rate 8.8% among 350,000. AID 504332; further: potency means the concentration at half of the fitted maximal effect; on the % scale 0 is the no-effect control and ±100 the full control effect; nearly all actives have a fitted effect of over 75% in size
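G9a (20 nM) was preincubated 15 min with compound, then reacted 2 h at room temperature with 500 nM biotin-H3K9 peptide and 20 µM SAM. Monomethyl-H3K9 detected by AlphaScreen using anti-H3K9me1 antibody.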
JMJD2A Tudor = JMJD2A Tudor domain (human) inhibition | AlphaScreen JMJD2A-Tudor / H3K4me3 peptide binding | Potency, µM (highest dose often 114 µM), for the others: top-dose activity change, negative = inhibition, hits mostly inhibitors | hit rate 4.4% among 390,000 | AID 504339; further: potency means the concentration at half of the fitted maximal effect; on the % scale 0 is the no-effect control and ±100 the full control effect; nearly all actives have a fitted effect of over 50% in size
Six1-Eya2 inh = Six1/Eya2 interaction inhibition | AlphaScreen GST-Six1/His-Eya2 binding, biochemical; stronger effect = lower value | activity change, % (no concentration beside the values) | hit rate 0.56% among 360,000 | Q15475+O00167; in the data active means activity change below about -65%; inconclusive means mostly about -30% to -63%; further: on the % scale 0 is the no-effect control and ±100 the full control effect
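Compounds are tested against tagged Six1 and Eya2 proteins bridged by glutathione donor and nickel acceptor beads; after a one-hour incubation at 37 °C without light, AlphaScreen emission is recorded.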
Starred values were filed as active, the others as inactive; ? = inconclusive; nt = no result shown; [ ] = dose if it differs, or a comment. A selection: hits, their analogues and other compounds. The true share with any hit is near 10%. Unless noted, the call rests on the fitted dose curve; in most records, active means well fitted inhibition curve with a large enough effect; inconclusive means small, poorly fitted or top-dose-only effect; inactive means no such curve, though single readings can be large or run the other way.

SMILES	CtBP-E1A blk	HP1b chromo inh	BAZ2B block	G9a inh	JMJD2A Tudor	Six1-Eya2 inh
Cc1cc(OCC(=O)N2CCCCCC2)ccc1[N+](=O)[O-]	-5	21%	-5%	1%[59 µM]	-9%	-1
CCc1nnc2n1N=C(c1ccc([N+](=O)[O-])cc1)CS2	0	37%	-5%	35µM*	-5%	1
CCSc1nnc(NC(=O)c2ccccn2)s1	-91*	61%	6.3µM*	?	8.9µM*	-94*
O=S1(=O)CCN(Cc2cccc(Cl)c2)CC1	5	14%	-1%	-4%	-24%	8
CN(CC(=O)NCc1ccc(Cl)cc1)S(=O)(=O)c1cccc2cccnc12	6	22%	-5%	12%	-10%	-1
O=C1CCCC(=O)C1CS(=O)(=O)c1ccccc1	-9	16%	-23%	3.2µM*	-12%	7
C#CCOCCOCCOCCNc1nc(N2CCN(C(=O)C([C@@H](C)CC)n3cc(C(N)CC(C)C)nn3)CC2)nc(N2CCN(C(=O)[C@H](CCC(=O)O)n3cc(C(N)[C@H](C)CC)nn3)CC2)n1 (some centres undefined)	-6	32%	?	-105%[59 µM]	71µM*	-3
Cc1cc(C)c2nc(NNC(=O)c3cc(=O)c4ccccc4o3)sc2c1	-13	?	32µM*	8.9µM*	56µM*	-17
O=c1cc(N2CCNCC2)nc2sc(-c3ccncc3)nn12	nt	nt	nt	nt	-32%	nt
CCOc1ccc(NCc2cc3cc(OC)ccc3[nH]c2=O)cc1	-20	-4%	-27%	?	?	5
C#C[C@]1(OC(C)=O)CCC2C3CCC4=CC(=O)CCC4C3CC[C@]21C (some centres undefined)	nt	nt	nt	-41%[2.33 µM]	nt	nt
CC(=O)Oc1cccc(N2C(=O)C3C(C2=O)C2C=CC3C23CC3)c1 (centres undefined)	3	26%	1%	45µM*	-11%	-2
Cc1cc(C)n(/N=C/c2ccccc2O)c(=O)c1	6	7%	50µM*	16µM*	?	0
COC(=O)/C(=N/Nc1ccccc1C)Sc1nnc(C(O)c2ccccc2)n1-c1ccccc1 (centres undefined)	-8	24%	-8%	16µM*	-19%	-1
COc1ccc(N2CCN(C(=O)CCC(=O)N3Cc4ccccc4Oc4ncccc43)CC2)cc1	-22	5%	40µM*	nt	-27%	-4
CCS(=O)(=O)c1nc(S(=O)(=O)c2ccc(C)cc2)c(NCc2ccccc2Cl)s1	nt	54%	2%	9%[59 µM]	-15%	nt
Cc1coc2c1c(C)cc1oc(=O)c(CC(=O)NCCc3ccc(Cl)cc3)c(C)c12	nt	31%	-3%	-4%[59 µM]	-6%	nt
CCc1c(-c2cccc(OC)c2)ncn1Cc1cccc(-c2ccccc2)c1	-11	nt	nt	nt	nt	-5
CN(C)/N=C1\CCS(=O)(=O)c2sccc21	nt	31%	-3%	?	-26%	23
C/C(CC(=O)Nc1ccc(C)c(Cl)c1)=N\NC(=O)c1cccc(O)c1	-2	41%	-16%	nt	-8%	-27
Cc1cc(S(=O)(=O)N2CCCC(N3CCOCC3)C2)c(C)cc1Cl (centres undefined)	-9	-20%	-32%	45µM*	-17%	-11
CCSc1nnc(NC(=O)C2CCN(C(=O)c3ccco3)CC2)s1	nt	45%	nt	nt	-11%	nt

High-throughput results as filed in PubChem.
